Where “and” joins values, the source holds several entries; their conditions need not be identical. Equal entries are not always repeated. Out of some 5,500 compounds screened, about 2,000 (36%) were called active. Another 18% or so got no clear call; they are omitted. No stated cut-off is given here; in the data, active means normalized growth mostly below about 0.91 (no sharp cut-off); inconclusive means no clear call, values can overlap the other calls; inactive means mostly above about 0.92. Some of the results follow.
Assay: chemical genetic growth profiling, strain panel (AID 1159580);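 further: tested at 20 µM; growth read once vehicle control cultures reached saturation at 30 °C; 1 = growth at the plate median or of vehicle wells; lower values mean less growth of the strain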
Details: growth OD

Measured: normalized growth

Cn1cnc2c1c(=O)[nH]c(=O)n2C
inactive: S. cerevisiae deletion strains, locus YJR075W, strain HOC1, hits give low values 1.03 | S. cerevisiae deletion strains, locus YKL009W, strain mrt4, hits give low values 0.989 | S. cerevisiae deletion strains, locus YKL068W, hits give low values 1.01 | S. cerevisiae deletion strains, locus YKL085W, strain MDH1 (second series), hits give low values 1.01 | S. cerevisiae deletion strains, locus YKL085W, strain MDH1, hits give low values 1.01 | S. cerevisiae deletion strains, locus YKL160W, strain elf1, hits give low values 0.995 | S. cerevisiae deletion strains, locus YKL190W, strain CNB1, hits give low values 1.01 | S. cerevisiae deletion strains, locus YKR001C, strain vps1, hits give low values 1 | S. cerevisiae deletion strains, locus YKR026C, strain gcn3, hits give low values 0.961 | S. cerevisiae deletion strains, locus YKR091W, strain srl3, hits give low values 0.964 | S. cerevisiae deletion strains, locus YLL001W, strain dnm1, hits give low values 0.994 | S. cerevisiae deletion strains, locus YLL026W, hits give low values 0.996 | S. cerevisiae deletion strains, locus YLL041C, strain sdh2, hits give low values 1.01 | S. cerevisiae deletion strains, locus YLR027C, strain aat2, hits give low values 0.987 | S. cerevisiae deletion strains, locus YLR039C, strain RIC1, hits give low values 1.02 | S. cerevisiae deletion strains, locus YLR058C, strain SHM2, hits give low values 1.01 | S. cerevisiae deletion strains, locus YLR102C, strain apc9, hits give low values 1.01 | S. cerevisiae deletion strains, locus YLR113W, strain HOG1, hits give low values 0.973 | S. cerevisiae deletion strains, locus YLR221C, strain rsa3, hits give low values 0.976 | S. cerevisiae deletion strains, locus YLR258W, strain gsy2, hits give low values 1 | S. cerevisiae deletion strains, locus YLR262C, strain YPT6 (second series), hits give low values 0.978 | S. cerevisiae deletion strains, locus YLR262C, strain YPT6, hits give low values 1.04 | S. cerevisiae deletion strains, locus YLR268W, strain sec22, hits give low values 1.04 | S. cerevisiae deletion strains, locus YLR320W, strain mms22, hits give low values 1 | S. cerevisiae deletion strains, locus YLR330W, strain CHS5, hits give low values 1.01 | S. cerevisiae deletion strains, locus YLR342W, strain FKS1 (second series), hits give low values 1.01 | S. cerevisiae deletion strains, locus YLR342W, strain FKS1, hits give low values 0.978 | S. cerevisiae deletion strains, locus YLR357W, strain rsc2, hits give low values 1 | S. cerevisiae deletion strains, locus YLR370C, strain arc18, hits give low values 0.97 | S. cerevisiae deletion strains, locus YLR371W, strain rom2, hits give low values 1.03 | S. cerevisiae deletion strains, locus YLR384C, strain iki3, hits give low values 0.994 | S. cerevisiae deletion strains, locus YLR418C, strain cdc73, hits give low values 0.99 | S. cerevisiae deletion strains, locus YML016C, strain PPZ1, hits give low values 1.01 | S. cerevisiae deletion strains, locus YML032C, strain rad52, hits give low values 1.03 | S. cerevisiae deletion strains, locus YML120C, strain ndi1, hits give low values 0.959 | S. cerevisiae deletion strains, locus YML124C, strain tub3, hits give low values 1.01 | S. cerevisiae deletion strains, locus YMR058W, strain fet3, hits give low values 0.97 | S. cerevisiae deletion strains, locus YMR078C, strain ctf18, hits give low values 1.01 | S. cerevisiae deletion strains, locus YMR125W, strain sto1, hits give low values 0.978 | S. cerevisiae deletion strains, locus YMR129W, hits give low values 0.979 | S. cerevisiae deletion strains, locus YMR205C, strain PFK2, hits give low values 0.979 | S. cerevisiae deletion strains, locus YMR223W, strain ubp8, hits give low values 1 | S. cerevisiae deletion strains, locus YMR231W, strain pep5, hits give low values 1 | S. cerevisiae deletion strains, locus YMR263W, strain SAP30, hits give low values 1.01 and 0.995 | S. cerevisiae deletion strains, locus YMR307W, strain GAS1, hits give low values 0.981 and 0.999 | S. cerevisiae deletion strains, locus YNL067W, strain RPL9B, hits give low values 1.02 | S. cerevisiae deletion strains, locus YNL071W, strain lat1, hits give low values 0.983 | S. cerevisiae deletion strains, locus YNL128W, strain TEP1, hits give low values 1.02 and 1.01 | S. cerevisiae deletion strains, locus YNL153C, strain GIM3, hits give low values 1.01 | S. cerevisiae deletion strains, locus YNL175C, strain NOP13, hits give low values 0.995 | S. cerevisiae deletion strains, locus YNL183C, strain NPR1, hits give low values 0.948 | S. cerevisiae deletion strains, locus YNL197C, strain WHI3, hits give low values 1.02 | S. cerevisiae deletion strains, locus YNL209W, strain ssb2, hits give low values 0.986 | S. cerevisiae deletion strains, locus YNL224C, strain SQS1, hits give low values 1.01 | S. cerevisiae deletion strains, locus YNL233W, strain BNI4, hits give low values 1.01 | S. cerevisiae deletion strains, locus YNL248C, strain rpa49, hits give low values 0.978 | S. cerevisiae deletion strains, locus YNL250W, strain rad50, hits give low values 1.02 | S. cerevisiae deletion strains, locus YNL271C, strain bni1, hits give low values 1.01 | S. cerevisiae deletion strains, locus YNL298W, strain CLA4, hits give low values 1 | S. cerevisiae deletion strains, locus YNL307C, strain MCK1, hits give low values 1 | S. cerevisiae deletion strains, locus YNL322C, strain KRE1 (second series), hits give low values 0.953 | S. cerevisiae deletion strains, locus YNL322C, strain KRE1, hits give low values 1.01 and 1.02 | S. cerevisiae deletion strains, locus YNR049C, strain mso1, hits give low values 0.993 | S. cerevisiae deletion strains, locus YNR052C, strain pop2, hits give low values 1.01 | S. cerevisiae deletion strains, locus YOL006C, strain TOP1, hits give low values 1.06 | S. cerevisiae deletion strains, locus YOL012C, strain htz1 0.781 | S. cerevisiae deletion strains, locus YOL147C, strain pex11, hits give low values 1.01 | S. cerevisiae deletion strains, locus YOR001W, strain rrp6, hits give low values 0.986 | S. cerevisiae deletion strains, locus YOR061W, strain CKA2, hits give low values 1.01 | S. cerevisiae deletion strains, locus YOR069W, strain VPS5, hits give low values 1.01 | S. cerevisiae deletion strains, locus YOR070C, strain gyp1, hits give low values 1 | S. cerevisiae deletion strains, locus YOR080W, strain dia2, hits give low values 0.972 | S. cerevisiae deletion strains, locus YOR083W, strain WHI5 (second series), hits give low values 1 | S. cerevisiae deletion strains, locus YOR083W, strain WHI5, hits give low values 0.979 | S. cerevisiae deletion strains, locus YOR106W, strain vam3, hits give low values 0.977 | S. cerevisiae deletion strains, locus YOR136W, strain idh2, hits give low values 1.01 | S. cerevisiae deletion strains, locus YOR144C, strain elg1, hits give low values 1.01 | S. cerevisiae deletion strains, locus YOR184W, strain ser1, hits give low values 1.01 | S. cerevisiae deletion strains, locus YOR231W, strain MKK1, hits give low values 0.976 | S. cerevisiae deletion strains, locus YOR265W, strain rbl2, hits give low values 0.997 | S. cerevisiae deletion strains, locus YOR270C, strain vph1, hits give low values 0.986 | S. cerevisiae deletion strains, locus YOR290C, strain snf2, hits give low values 0.994 | S. cerevisiae deletion strains, locus YOR316C, strain cot1, hits give low values 1.01 | S. cerevisiae deletion strains, locus YPL051W, strain arl3, hits give low values 1 | S. cerevisiae deletion strains, locus YPL055C, strain LGE1, hits give low values 1.01 and 1.03 | S. cerevisiae deletion strains, locus YPL078C, strain atp4, hits give low values 0.979 | S. cerevisiae deletion strains, locus YPL106C, strain sse1, hits give low values 0.954 | S. cerevisiae deletion strains, locus YPL240C, strain hsp82, hits give low values 0.989 | S. cerevisiae deletion strains, locus YPL241C, strain CIN2, hits give low values 1.01 | S. cerevisiae deletion strains, locus YPL256C, strain CLN2, hits give low values 0.932 | S. cerevisiae deletion strains, locus YPR119W, strain clb2, hits give low values 1.02 | S. cerevisiae deletion strains, locus YPR141C, strain kar3, hits give low values 1.01 | S. cerevisiae deletion strains, locus YPR163C, strain tif3, hits give low values 1.01 | S. cerevisiae deletion strains, locus YPR167C, strain met16, hits give low values 1.01 | S. cerevisiae deletion strains, strain wtn01, hits give low values 1.01 | S. cerevisiae strains, strain wild type, hits give low values 1.01
